Measurements reported in PubChem BioAssay (Tox21).
Records with an inconclusive call do not appear. Calls of active or inactive are those of the source. Unless noted, calls follow the shape of the dose curve; as a rule, active = well fitted curve in the direction sought with a large enough effect in the repeat runs; inconclusive = weak or mixed curves; inactive = no such curve, though single readings can be large; an effect the other way counts as inactive or inconclusive.

Columns and labels:
[1] = biological target: Retinoic acid receptor RXR-alpha (Homo sapiens) (UniProt P19793); test: qHTS assay to identify small molecule agonists of the RXR signaling pathway (AID 1159527; calls by dose curve; also: nearly all actives have a fitted effect of over 35% in size)
Chain of Retinoic acid receptor RXR-alpha (Homo sapiens) (P19793 whole entry, looked up): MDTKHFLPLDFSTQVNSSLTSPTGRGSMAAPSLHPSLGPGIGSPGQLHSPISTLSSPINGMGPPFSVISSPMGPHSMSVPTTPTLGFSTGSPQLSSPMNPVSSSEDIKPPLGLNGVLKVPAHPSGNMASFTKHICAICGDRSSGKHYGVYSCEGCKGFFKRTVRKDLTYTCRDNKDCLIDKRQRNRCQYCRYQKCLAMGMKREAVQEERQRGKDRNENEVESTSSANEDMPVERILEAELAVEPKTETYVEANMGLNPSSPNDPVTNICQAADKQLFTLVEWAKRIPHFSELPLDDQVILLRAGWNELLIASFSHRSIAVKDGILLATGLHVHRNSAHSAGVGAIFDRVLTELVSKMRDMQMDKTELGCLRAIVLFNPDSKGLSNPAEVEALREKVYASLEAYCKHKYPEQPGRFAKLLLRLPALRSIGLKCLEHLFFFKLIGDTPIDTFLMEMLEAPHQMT
Method in brief: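 Agonist mode; 9-cis retinoic acid positive control. HEK 293T UAS-bla reporter cells, 2% charcoal-stripped FBS, 16 hr compound exposure at 37 C/5% CO2. LiveBLAzer B/G FRET substrate 2 hr RT; ex 405, em 460/530 nm.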

[2] = qHTS assay to identify small molecule agonists of the RXR signaling pathway - cell viability counter screen (AID 1159529); also: series mostly up to about 77 µM; nearly all actives have a fitted effect of over 50% in size
Method in brief: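 Luminescence from CellTiter-Glo (30 min, RT) measured viability in the same wells as the beta-lactamase reporter readout. Cells: GeneBLAzer RXR-alpha HEK 293T, 2% charcoal-stripped FBS. Compound exposure 16 hr, 37 C.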

[3] = qHTS assay to identify small molecule antagonists of the retinoid acid receptor (RAR) signaling pathway - cell viability counter screen (AID 1159551); also: nearly all actives have a fitted effect of over 35% in size
Method in brief: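 Cytotoxicity counter screen in C3RL4 cells: 6 h compound exposure with 1 uM retinol (final), viability from cellular ATP by luminescence.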

[4] = qHTS assay to identify small molecule antagonists of the retinoic acid receptor (RAR) signaling pathway (AID 1159552; also: nearly all actives have a fitted effect of over 50% in size)
Method in brief: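 Luminescence from a RARE luciferase reporter in C3RL4 cells served as read-out. Cells received compounds together with 1 uM final retinol and incubated 6 hr at 37 C before detection reagent was added for 30 min at room temperature.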

[5] = qHTS assay to identify small molecule antagonists of the estrogen related receptor (ERR) signaling pathway from Tox21 library - cell viability counter screen (AID 1224834); also: nearly all actives have a fitted effect of over 30% in size; also: potency is read from the fitted curve at half-maximal effect
Method in brief: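 Cytotoxicity of test substances is gauged in the same ERR cells used for the antagonist screen, after 17.5 h of compound treatment at 37 C, by CellTiter-Fluor fluorescence measured after 30 min.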

[6] = biological target: Luciferin 4-monooxygenase (Photinus pyralis) (UniProt P08659); test: qHTS assay to identify small molecule inhibitors of firefly luciferase (AID 1224835); also: nearly all actives have a fitted effect of over 25% in size; also: potency is read from the fitted curve at half-maximal effect; as to activity change, negative = inhibition: series mostly up to about 120 µM
Chain of Luciferin 4-monooxygenase (Photinus pyralis) (P08659 whole entry, looked up): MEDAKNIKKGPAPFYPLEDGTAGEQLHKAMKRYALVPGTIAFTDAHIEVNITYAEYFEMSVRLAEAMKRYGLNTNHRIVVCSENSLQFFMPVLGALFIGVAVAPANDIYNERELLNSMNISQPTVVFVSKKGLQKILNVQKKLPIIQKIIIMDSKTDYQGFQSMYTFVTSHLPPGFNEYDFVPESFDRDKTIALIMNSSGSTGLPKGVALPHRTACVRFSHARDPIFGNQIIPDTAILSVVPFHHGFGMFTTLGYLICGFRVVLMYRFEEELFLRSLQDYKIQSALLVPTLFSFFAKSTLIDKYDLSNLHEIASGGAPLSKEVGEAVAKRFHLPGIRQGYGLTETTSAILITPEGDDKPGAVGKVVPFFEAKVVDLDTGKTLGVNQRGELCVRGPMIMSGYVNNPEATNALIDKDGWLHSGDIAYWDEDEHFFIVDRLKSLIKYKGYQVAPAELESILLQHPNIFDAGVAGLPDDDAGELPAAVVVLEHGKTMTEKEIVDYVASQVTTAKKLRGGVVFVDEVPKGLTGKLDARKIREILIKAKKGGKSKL
Method in brief: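 Inhibition of purified Photinus luciferase is measured by luminescence. Substrate levels (D-luciferin, ATP) sit at their KM values. Each compound is tested in a concentration series.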

[7] = qHTS assay to identify small molecule agonists of the constitutive androstane receptor (CAR) signaling pathway - cell viability counter screen (AID 1224836); also: nearly all actives have a fitted effect of over 45% in size; also: potency is read from the fitted curve at half-maximal effect; as to viability change, negative = cytotoxic: series mostly up to about 92 µM
Method in brief: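 Viability read-out: CellTiter-Fluor fluorescence after 23 h compound exposure at 37 C/5% CO2 in double-stable HepG2-CYP2B6-hCAR cells, with PK11195 present at 0.75 uM final; compounds tested in 15-point titration.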

[8] = qHTS assay to identify small molecule antagonists of the constitutive androstane receptor (CAR) signaling pathway - cell viability counter screen (AID 1224837); also: nearly all actives have a fitted effect of over 45% in size; also: potency is read from the fitted curve at half-maximal effect; as to activity change, negative = cytotoxicity: series mostly up to about 92 µM
Method in brief: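 Multiplexed cytotoxicity read-out for the CAR antagonist screen: double-stable HepG2-CYP2B6-hCAR cells co-treated with 50 nM CITCO (final) and compound over 15 concentrations, incubated 23 hr, then assessed by CellTiter-Fluor fluorescence.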

[9] = biological target: Nuclear receptor subfamily 1 group I member 3 (Homo sapiens) (UniProt Q14994); test: qHTS assay to identify small molecule antagonists of the constitutive androstane receptor (CAR) signaling pathway (AID 1224838); also: nearly all actives have a fitted effect of over 40% in size
Chain of Nuclear receptor subfamily 1 group I member 3 (Homo sapiens) (Q14994 whole entry, looked up): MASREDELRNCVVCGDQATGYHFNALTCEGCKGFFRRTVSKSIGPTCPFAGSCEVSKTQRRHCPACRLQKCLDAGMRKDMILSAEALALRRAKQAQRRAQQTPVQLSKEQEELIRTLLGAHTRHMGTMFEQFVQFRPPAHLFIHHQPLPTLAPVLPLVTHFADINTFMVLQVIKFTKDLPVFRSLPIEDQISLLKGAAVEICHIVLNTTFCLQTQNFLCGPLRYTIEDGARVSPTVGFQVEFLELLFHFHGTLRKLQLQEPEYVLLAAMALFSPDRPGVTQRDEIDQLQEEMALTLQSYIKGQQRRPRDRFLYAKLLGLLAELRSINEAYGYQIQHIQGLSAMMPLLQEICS
Method in brief: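 Compounds were titrated across 15 concentrations onto HepG2 cells double-stably expressing hCAR and a CYP2B6-2.2kb reporter, together with 50 nM CITCO (final). After 24 h at 37 C, luciferase activity was measured by luminescence.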

[10] = qHTS assay to identify small molecule antagonists of the estrogen related receptor signaling pathway with the pleiotropic PPARgamma coactivator (PGC) from Tox21 10K library - cell viability counter screen (AID 1224840; active = well fitted cell-killing curve with a large enough effect in the repeat runs, not every such curve was filed as active; also: nearly all actives have a fitted effect of over 40% in size)
Method in brief: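 Step one, plate 2,000 PGC/ERR cells per well; step two, incubate 6 h at 37 C/5% CO2; step three, pin-transfer compounds; step four, incubate 17.5 h; step five, add CellTiter-Fluor and read fluorescence after 30 min.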

[11] = qHTS assay to identify small molecule antagonists of the estrogen related receptor signaling pathway with the pleiotropic PPARgamma coactivator (PGC) from Tox21 10K library (AID 1224841; call rule not given here; also: series mostly up to about 92 µM; actives are mostly falling curves and most rising ones were filed inactive; nearly all actives have a fitted effect of over 50% in size)
Method in brief: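 Antagonism in this quantitative HTS is taken from loss of luciferase signal in PGC/ERR cells. Cells (2,000/well) are treated with compounds in DMSO after a 6 h settling period and read by One-Glo luminescence after 18 h.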

[12] = qHTS assay to identify small molecule agonists of the estrogen related receptor signaling pathway with the pleiotropic PPARgamma coactivator (PGC) from Tox21 10K library (AID 1224842); also: nearly all actives have a fitted effect of over 15% in size
Method in brief: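 Luminescence from One-Glo (30 min, room temperature) measured after PGC/ERR cells had 18 h at 37 C with pinned compound (23 nL in DMSO). Cells had been seeded at 2,000 per well and pre-incubated 6 h.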

[13] = biological target: Thyrotropin receptor (Homo sapiens) (UniProt P16473); test: qHTS assay to identify small molecule agonists of the thyroid stimulating hormone receptor (TSHR) signaling pathway (AID 1224843; calls by dose curve; also: nearly all actives have a fitted effect of over 45% in size)
Chain of Thyrotropin receptor (Homo sapiens) (P16473 whole entry, looked up): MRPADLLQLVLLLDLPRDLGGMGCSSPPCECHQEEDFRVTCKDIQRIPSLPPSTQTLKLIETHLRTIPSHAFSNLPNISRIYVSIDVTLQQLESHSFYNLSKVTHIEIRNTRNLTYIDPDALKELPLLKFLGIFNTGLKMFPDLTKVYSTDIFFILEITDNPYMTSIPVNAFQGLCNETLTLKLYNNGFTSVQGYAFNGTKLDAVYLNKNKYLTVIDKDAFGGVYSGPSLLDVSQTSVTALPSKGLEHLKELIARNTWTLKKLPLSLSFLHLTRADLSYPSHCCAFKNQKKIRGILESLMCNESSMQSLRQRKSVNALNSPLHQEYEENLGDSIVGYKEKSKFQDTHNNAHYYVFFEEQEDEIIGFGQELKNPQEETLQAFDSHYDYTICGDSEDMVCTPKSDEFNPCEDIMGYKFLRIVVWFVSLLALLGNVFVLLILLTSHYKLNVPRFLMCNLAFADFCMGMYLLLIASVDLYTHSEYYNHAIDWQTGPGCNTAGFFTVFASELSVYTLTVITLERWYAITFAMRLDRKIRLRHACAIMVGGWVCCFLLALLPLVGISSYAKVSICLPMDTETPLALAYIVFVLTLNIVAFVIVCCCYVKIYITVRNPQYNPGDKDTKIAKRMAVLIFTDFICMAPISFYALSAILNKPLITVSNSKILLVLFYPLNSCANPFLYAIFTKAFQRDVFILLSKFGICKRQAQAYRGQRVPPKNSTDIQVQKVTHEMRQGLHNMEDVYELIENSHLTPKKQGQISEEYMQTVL
Method in brief: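 Screening of the Tox21 10K collection used HEK293 cells engineered with TSHR at 800 cells per well. After a 30-min room-temperature compound exposure, HTRF cAMP reagents were added and fluorescence recorded 1 h later.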

[14] = qHTS assay to identify small molecule agonists of H2AX (AID 1224845; active = well fitted activation curve with a large enough effect in the signal ratio in the repeat runs, not every such curve was filed as active; the % refers to the signal ratio)
Method in brief: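 Phospho-H2AX Ser139 measured by HTRF (ex 320 nm; em 665 and 620 nm) after 24 hr antibody incubation. Compounds, 15 concentrations, 0.76% DMSO, were applied to CHO-K1 cells for 3hr at 37C before lysis.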

[15] = biological target: Nuclear receptor subfamily 1 group I member 3 (Homo sapiens) (UniProt Q14994); test: qHTS assay to identify small molecule agonists of the constitutive androstane receptor (CAR) signaling pathway (AID 1224839); also: nearly all actives have a fitted effect of over 15% in size; also: potency is read from the fitted curve at half-maximal effect;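 as to activation: HepG2 cells stably carrying human CAR and a CYP2B6 luciferase reporter; series mostly up to about 92 µM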
Method in brief: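 Luminescence read-out (ONE-Glo, 30 min, room temperature) from double-stable HepG2-CYP2B6-hCAR cells exposed 24 h to 15-point compound series in presence of 0.75 uM PK11195 final.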

[16] = qHTS assay to identify small molecule agonists of the hypoxia (HIF-1) signaling pathway - cell viability counter screen (AID 1224844; calls by dose curve; also: nearly all actives have a fitted effect of over 50% in size)
Method in brief: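 Tox21 10K compounds were added to HRE-bla ME-180 cells (0.5% dialyzed FBS) and incubated 17 hrs at 37C; ATP-based CellTiter-Glo luminescence then reported cell viability in the same wells.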

[17] = qHTS assay to identify small molecule antagonists of the estrogen related receptor (ERR) signaling pathway (AID 1224819)
Method in brief: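 Compounds dissolved in DMSO were pin-transferred onto ERR cells that had been plated 6 h earlier, and cells were then incubated 18 h at 37 C; signal was luciferase luminescence via One-Glo.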

[18] = qHTS assay to identify small molecule agonists of the estrogen related receptor signaling pathway with the pleiotropic PPARgamma coactivator (PGC) (AID 1224823)
Method in brief: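 Steps: plate PGC/ERR cells at 2,000 cells/well; incubate 6 h, 37 C/5% CO2; pin-transfer compounds (DMSO); incubate 18 h, 37 C; add One-Glo; 30 min RT; read luminescence.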

[19] = qHTS assay to identify small molecule agonists of the estrogen related receptor (ERR) signaling pathway (AID 1224820)
Method in brief: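 Cells: ERR line from NTP, 2,000/well. Pre-incubation 6 h, 37 C/5% CO2. Compound (DMSO) pin transfer, 18 h 37 C. One-Glo, 30 min RT, luminescence.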
% is scaled to controls: 0 for no effect and ±100 for the full control effect.

COc1ccc2nc(SCc3ncc(C)c(OC)c3C)[nH]c2c1
active: Potency [6] 13.8 µM
inactive: Potency [1] | outcome [2] | outcome [3] | outcome [4] | Potency [5] | Potency [7] | Potency [8] | outcome [9] | outcome [10] | Potency [11] | outcome [12] | Potency [13] | outcome [14]

COc1ccc(OC)c(Cl)c1
inactive: Potency [1] | outcome [2] | outcome [3] | outcome [4] | Potency [5] | Potency [6] | Potency [7] | Potency [8] | outcome [9] | Potency [15] | outcome [10] | Potency [11] | outcome [12] | Potency [13] | outcome [16] | outcome [14]

CC(C)CC(C)CC(C)CC(C)COC(=O)c1ccccc1C(=O)OCC(C)CC(C)CC(C)CC(C)C (centres undefined)
inactive: Potency [1] | outcome [2] | outcome [3] | outcome [4] | Potency [5] | Potency [6] | Potency [7] | Potency [8] | outcome [10] | Potency [11] | outcome [12] | Potency [13] | outcome [16] | outcome [14]

CC(C)OC(=O)CCCCC(=O)OC(C)C
inactive: Potency [1] | outcome [2] | outcome [3] | outcome [4] | Potency [5] | Potency [6] | Potency [7] | Potency [8] | outcome [10] | Potency [13] | outcome [16] | outcome [14]

CC(C)(C)OC(=O)c1ccc(O)cc1
inactive: Potency [1] | outcome [2] | outcome [3] | outcome [4] | Potency [5] | Potency [7] | Potency [8] | outcome [9] | outcome [10] | Potency [11] | outcome [12] | outcome [16] | outcome [14]
active: Potency [6] 39.9 µM | Potency [15] 24.3 µM

O=C(NCCN1CCOCC1)c1ccc(Cl)cc1
inactive: Potency [1] | outcome [2] | outcome [3] | outcome [4] | outcome [17] | outcome [18] | Potency [6] | Potency [7] | Potency [8] | outcome [9] | Potency [15] | Potency [11] | outcome [12] | Potency [13] | outcome [16] | outcome [14]

COC(=O)C1CC(=O)C(C(=O)OC)CC1=O (centres undefined)
inactive: activation [1] 10.5% [at 6.98 µM] | activity change, negative = cytotoxicity [2] 8.97% [at 6.97 µM] | activity change, negative = cytotoxicity [3] 3.23% [at 8.39 µM] | activity, negative = inhibition [4] -2.77% [at 8.39 µM] | viability change, negative = cytotoxic [5] 2.89% [at 8.39 µM] | activity change, negative = inhibition [6] 0.09% [at 10.5 µM] | viability change, negative = cytotoxic [7] 10.3% [at 8.39 µM] | activity change, negative = cytotoxicity [8] 2.02% [at 8.39 µM] | viability change, negative = cytotoxic [10] 11% [at 8.39 µM] | activity, negative = inhibition [11] 1.96% [at 8.39 µM] | activation [12] 0.14% [at 8.39 µM] | activation [13] -7.69% [at 8.39 µM] | activity change, negative = cytotoxicity [16] 4.68% [at 6.97 µM] | activation (H2AX phosphorylation) [14] 1.21% [at 14 µM]

COc1ccc2c(c1OC)C(=O)O[C@@H]2[C@H]1c2c(cc3c(c2OC)OCO3)CCN1C
inactive: Potency [1] | outcome [2] | outcome [3] | outcome [4] | outcome [17] | outcome [19] | outcome [18] | outcome [9] | Potency [11] | outcome [12] | Potency [13] | outcome [16] | outcome [14]
active: Potency [5] 11.9 µM | Potency [7] 8.41 µM | Potency [8] 10.6 µM

CC(=O)c1ccc2c(c1)Cc1ccccc1-2
active: Potency [15] 54.5 µM
inactive: Potency [1] | outcome [2] | outcome [3] | outcome [4] | Potency [5] | Potency [7] | Potency [8] | outcome [9] | outcome [10] | outcome [16] | outcome [14]
